These results are taken from PubChem BioAssay AID2058 (Sanford-Burnham Center for Chemical Genomics, 2009).

Screen size: about 290,000 compounds; about 150 (0.052%) were called active.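 How the source made its calls: active means inhibition of at least 50% with at least 30 cells and total cytoplasm GFP at most 10,000,000; inconclusive means under 30 cells or total GFP of 10,000,000 plus; inactive means the rest.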 The sample as a whole holds a higher share of actives than the screen did. Measured potencies and affinities stand elsewhere.

As a reminder, the inhibition is the change of the read-out against control, counted positive when it falls.

For this assay, the target named is G-protein coupled receptor 35 (Homo sapiens) (UniProt Q9HC97). As to the kind of experiment: inhibition of zaprinast-stimulated GPR35 beta-arrestin translocation – imaging, U2OS, beta-arrestin-GFP, zaprinast agonist, primary screen (AID 2058). As to conditions: zaprinast antagonism, at 10 µM, active compounds read high.
Chain of G-protein coupled receptor 35 (Homo sapiens) (Q9HC97 whole entry, looked up): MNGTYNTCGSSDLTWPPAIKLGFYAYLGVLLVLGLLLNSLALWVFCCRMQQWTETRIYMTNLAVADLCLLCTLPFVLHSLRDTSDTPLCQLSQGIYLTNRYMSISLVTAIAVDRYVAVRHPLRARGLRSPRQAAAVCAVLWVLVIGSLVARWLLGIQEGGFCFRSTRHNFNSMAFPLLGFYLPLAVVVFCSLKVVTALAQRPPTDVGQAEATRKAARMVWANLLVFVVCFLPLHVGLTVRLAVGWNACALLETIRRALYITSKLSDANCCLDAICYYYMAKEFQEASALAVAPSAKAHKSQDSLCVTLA
`N=c1c2c3c(sc2ncn1N)CCC3`: the inhibition was 4.1% (inactive).

Regarding `O=C(CCCN1C(=O)/C(=C/c2ccco2)SC1=S)Nc1cccc(C(=O)O)c1`, the inhibition is 5.8% (inactive).

On to `CC(C)N(CCc1ccncc1)C(=S)Nc1ccc(F)c(Cl)c1`, for which the inhibition was 4.6% (inactive).

`CCCCOC(=O)c1ccc(NC(=O)c2ccccc2OC)cc1`: the inhibition was 12.9% (inactive).

For `O=C(O)c1ccc(CSc2nc3ccc(NC(=O)c4ccccc4C(=O)O)cc3s2)cc1`, the inhibition is -3.4% (inactive).

Consider `CC(/C=C1\SC(=O)N(CCCC(=O)O)C1=O)=C\c1ccccc1`, for which the inhibition is -14.5% (inactive).

Turning to `CCOc1cc(N(CC)CC)ccc1/C=C(/C#N)c1nc2ccccc2[nH]1`, the inhibition is 99.9% (active).

Turning to `CSc1nc(Cl)c(C#N)c(-c2ccc(C)cc2)n1`, the inhibition was 61.8% (active).

`O=C(/C=C/c1ccccc1)NC(NC(=S)Nc1ccc(Cl)cc1)C(Cl)(Cl)Cl` (configuration not stated): the inhibition was -0.3% (inactive).

Consider `CN1C(=S)N(c2cccnc2)C(=O)/C1=C\c1ccc(N(C)C)cc1`, for which the inhibition is 15.6% (inactive).

In the case of `COc1cccc(/C=C2\SC(=S)N(CCC(=O)Nc3ccc(O)cc3)C2=O)c1`, the inhibition is -4.8% (inactive).

With `CC(=O)N1CC=C2C(C#N)=C(N)C(C#N)(C#N)C(C)C2C1` (configuration not stated), the inhibition is 13.2% (inactive).

On to `CC(C)COc1ccc(-c2nnc(-c3ccncc3)o2)cc1`, for which the inhibition was 2.8% (inactive).

Turning to `CCOCC(O)CS(=O)(=O)c1ccccn1` (configuration not stated), the inhibition is -4.6% (inactive).

`CC(=O)N1CCc2[nH]c3ccccc3c2C1`: the inhibition was 4.9% (inactive).

Take `S=c1[nH]nc(COc2ccccc2)n1/N=C/c1c(Cl)cccc1Cl`: the inhibition is 0.3% (inactive).

Regarding `Cn1cc(/C=C/c2cc[n+](C)cc2)c2cc(Cl)ccc21`, the inhibition was 54.7% (active).

Turning to `Cc1ccc2[nH]cc(/C=C/c3cc[n+](C)cc3)c2c1`, the inhibition is 29.2% (inactive).

For `CCC1C2CN(C(C)=O)CC=C2C(C#N)=C(N)C1(C#N)C#N` (configuration not stated), the inhibition was -14.1% (inactive).

Turning to `O=C(NCCN1CCN(c2ccccc2)CC1)C1CCN(S(=O)(=O)N2CCOCC2)CC1`, the inhibition was 17.1% (inactive).

Turning to `COc1ccc(CNc2cc(C)nc3ccc(OC)cc23)cc1`, the inhibition is 7.8% (inactive).

Take `CCCC1C2CN(C(C)C)CC=C2C(C#N)=C(N)C1(C#N)C#N` (configuration not stated): the inhibition is 112% (active).

As to `CN1CCc2nc(NC(=O)c3cccc(OC(F)F)c3)sc2C1`, the inhibition is 4.4% (inactive).

For `CC1CN(CCC(=O)Nc2ccc3c(c2)OCO3)CC(C)O1` (configuration not stated), the inhibition is -12% (inactive).

Regarding `Cc1ccc(C(=O)N(CC(=O)NC2CCCC2)c2ccccc2C)s1`, the inhibition was 4.4% (inactive).

As for `CCOc1ccccc1N(C)C(=O)Cn1ncc2c([nH]c3ccc(C)cc32)c1=O`, the inhibition was -6.9% (inactive).

For the molecule `CCN1CCN(C(=O)c2ccccc2NC(=O)c2ccc(Cl)cc2)CC1`, the inhibition is 1% (inactive).

Regarding `O=C(NC1CCCCCC1)C1CCCN(S(=O)(=O)c2cccs2)C1` (configuration not stated), the inhibition was -5.5% (inactive).

For `COc1ccc(N=C2S/C(=C\c3ccc(OC(C)C(=O)O)c(OC)c3)C(=O)N2CCc2c[nH]c3ccccc23)cc1` (configuration not stated), the inhibition was -11.1% (inactive).

As to `CC(=O)c1cccc(OCc2cc(C(=O)N3C[C@@H](C)O[C@@H](C)C3)no2)c1`, the inhibition was 4.5% (inactive).

On to `CC1=CC(=O)c2ccccc2C1=O`, for which the inhibition was 10.8% (inactive).

For the molecule `CCOc1ccc(CN2CCN(Cc3cccc4nonc34)CC2CCO)cc1` (configuration not stated), the inhibition was 97.5% (active).

As for `COc1ccc2nc(C)cc(NCc3cccc(C(F)(F)F)c3)c2c1`, the inhibition is -5.8% (inactive).

Turning to `COc1ccc(C)cc1Nc1n[n+](-c2ccccc2)c(-c2ccc(SC)cc2)s1`, the inhibition was 20.4% (inactive).

Consider `CN(C)/C=C1\SC(=S)N(c2ccc(F)cc2)C1=O`, for which the inhibition was 9.5% (inactive).

Regarding `O=C(CCn1cccn1)Nc1ccc2c(c1)OCCO2`, the inhibition is 18.7% (inactive).

With `COc1cc(/C=N/NC(=O)CC2(C)OCCCO2)ccc1OCc1ccc(Cl)cc1Cl`, the inhibition is 10.6% (inactive).

Turning to `CCOc1ccc(NC(=O)C(C)Oc2ccccc2C(=O)Nc2cccc(Cl)c2Cl)cc1` (configuration not stated), the inhibition was 12.3% (inactive).

For the molecule `CCc1cccc2c(C(=O)C(F)(F)F)cn(CC(=O)N3CCOCC3)c12`, the inhibition is 7.2% (inactive).

`O=C(Nc1ccc2c(c1)oc1ccccc12)C1CC1`: the inhibition is 1.2% (inactive).

With `CC(C)NC(=O)/C(C#N)=C/c1ccc(N(C)C)o1`, the inhibition was 19.2% (inactive).

Regarding `CCN1/C(=C/C=C/C=C/C=C/c2sc3ccccc3[n+]2CC)Sc2ccccc21`, the inhibition was 44.3% (inactive).

Take `COc1ccccc1N1CCN(S(=O)(=O)c2ccc(Cl)s2)CC1`: the inhibition is -2.5% (inactive).

In the case of `COc1ccc(/C=N/N2C(=O)CN(C(=O)c3ccccc3)C2c2ccc(OC)cc2)cc1` (configuration not stated), the inhibition is 1.5% (inactive).

As to `Cc1noc(C)c1C(=O)OCC(=O)c1c(N)n(CC(C)C)c(=O)n(C)c1=O`, the inhibition is -3.5% (inactive).

As to `CCc1nnc(NC(=O)c2cc(S(=O)(=O)N3CCOCC3)ccc2N2CCCCC2)s1`, the inhibition was 4.8% (inactive).

As for `CCCCc1nc(SCC(=O)Nc2cccc(Cl)c2)n[nH]1`, the inhibition was -17% (inactive).

Regarding `CCCCC1=CC2=CC(=O)C(C)(OC(=O)CC)C(=O)C2=CN1C(CO)CO` (configuration not stated), the inhibition was -6.6% (inactive).

Consider `CCc1nnc(NS(=O)(=O)c2ccc(NC(=S)NC(=O)/C=C/c3ccccc3)cc2)s1`, for which the inhibition was -2.9% (inactive).

For `O=C(NCc1nnc(SCc2ccccc2)n1-c1ccccc1)C12CC3CC(CC(C3)C1)C2`, the inhibition was -5.7% (inactive).

Consider `COc1ccccc1NC(=O)Cn1c(=O)n(C)c(=O)c2sc3c(c21)COC(C)(C)C3`, for which the inhibition was 5.9% (inactive).

For `COc1ccccc1OCCNC(=O)Nc1cc(F)c(F)cc1Cl`, the inhibition is 3.6% (inactive).

In the case of `CCOC(=O)CC1C(=O)NCCN1c1nc2ccc(C)cn2c(=O)c1/C=C1\SC(=S)N(C(C)CC)C1=O` (configuration not stated), the inhibition is 43.7% (inactive).

For the molecule `O=C(CCN1C(=O)S/C(=C/c2ccccc2)C1=O)Nc1ccc(C(=O)O)c(O)c1`, the inhibition is 13.4% (inactive).

`COc1ccc(/C=C2/SC(=S)N(Cc3ccccc3)C2=O)cc1O`: the inhibition was -18.7% (inactive).

As for `CN(C(=O)c1ccc2ccccc2c1)c1ccccn1`, the inhibition is 13.4% (inactive).

As to `CCCCc1nc(SCC(=O)Nc2nnc(CCCC)s2)n[nH]1`, the inhibition was -13.1% (inactive).
